PrP 5UTR inh = inhibition of PrP 5' UTR reporter expression; cell-based PrP 5' UTR mRNA reporter, plate reader; AID 488862; inhibition, % (concentration not given with the values); hit rate 0.35% among 340,000; in the data active = inhibition above about 52%; also: 0 = median of the neutral control wells
BJeLR viability = kills HRASV12-expressing BJeLR cells; BJeLR (HRASV12) viability, CellTiter-Glo ATP luminescence, 48 h; inhibition, % (no concentration beside the values); hit rate 0.17% among 300,000; in the data active = inhibition above about 50%
PrPC TRFRET = inhibitors of human cell surface prion protein PrPC. inhibition, % at 13.8 µM. TR-FRET read-out. AID 720596. hit rate 0.43% among 370,000; in the data active = inhibition above about 24%; also: 0% = median of the test wells and 100% = reference compound wells
MazF activator = increases E. coli MazEF RNase cleavage of RNA; P0AE70; FAM/BHQ RNA-DNA oligo cleavage fluorescence, 5 h; activation, % at 20 µM; hit rate 0.32% among 350,000; in the data active = activation above about 50%
PrPC confirm = cell surface PrPC inhibition, TR-FRET confirmation; shares compounds with PrPC TRFRET; cell surface PrPC level; inhibition, % at 13.8 µM; hit rate 65% among 1,500; AID 743200; in the data active = inhibition above about 25%
LD9 tox = kills or reduces viability of LD9 cells in PrPc counter-screen; shares compounds with PrPC TRFRET; LD9 cells cytotoxicity, luminescence viability; inhibition, % at 13.8 µM; hit rate 29% among 1,500; AID 743201; in the data active = inhibition above about 9.5%
An asterisk follows results filed as active; / = not tested or not shown. Hits are enriched below; roughly 1.1% of the tested compounds scored in any of these assays.

SMILES	PrP 5UTR inh	BJeLR viability	PrPC TRFRET	MazF activator	PrPC confirm	LD9 tox
c1ccc2[nH]c(COCc3nc4ccccc4[nH]3)nc2c1	/	/	-3	/	/	/
N#Cc1ccc(S(=O)(=O)N2CCCc3nc(-c4ccc(F)cc4)ccc32)cc1	/	/	-7	/	/	/
NS(=O)(=O)c1ccc(CCNC(=O)CCCCCn2c(=S)[nH]c3ccc(Br)cc3c2=O)cc1	51	1	25*	12	37*	-4
Cc1cc(-c2ccc(N3CCOCC3)cc2)nc2ccccc12	-62	-4	4	9	/	/
COC(=O)Cc1c(C)c2ccc(OCC(=O)N3CCCC(C)C3)c(C)c2oc1=O (stereo not drawn)	-8	-17	26*	-6	38*	9
COc1ccc(NC(=O)c2cc(-c3cc(Cl)ccc3C)n[nH]2)cc1OC	/	/	25*	/	28*	15*
Cc1cc2cc(CNC(=O)C3CCCC3)ccc2n1C	-31	1	44*	1	5	-3
O=C(C(=O)N1CCC(CNS(=O)(=O)c2ccccc2)CC1)c1cc2ccccc2o1	/	/	-9	/	/	/
CC(C)=CCC[C@@]1(C(=O)O)[C@H]2CC=C(CO)[C@@H]1CC/C(C)=C/CC/C(C)=C/C2	/	/	24*	/	27*	12*
O=C(Nc1ccc(F)cc1)c1ccc(C(=O)N2CCOCC2)cc1	-14	8	-4	2	/	/
CCc1cc2c(=O)c(-c3ccc4c(c3)OCCO4)coc2cc1OS(C)(=O)=O	-86	6	36*	-7	31*	6
CCCCCn1cc(CCC(=O)Nc2ccc(Oc3cccnc3)cc2)c2ccccc21	/	/	20	/	/	/
Cc1ccc(C(=O)Nc2ncc(Cc3ccccc3)s2)o1	-19	6	27*	1	26*	3
Cn1c(COc2ccccc2)nnc1SCC(=O)Nc1ccc(OCc2ccccc2)cc1	/	/	2	/	/	/
CCOC(=O)C1CCN(C(=O)C(=O)c2cn(CC(=O)N3CCCCCC3)c3ccccc23)CC1	5	-4	26*	-40	22	-10
CCOc1ccc(NC(=O)c2cc(S(=O)(=O)N3CCOCC3)cs2)cc1	-2	-2	2	3	/	/
CNC(=O)c1cc2c(s1)CCCCCC2	-64	-7	4	4	/	/
CC(C)N1CCc2c(sc(NC(=O)c3ccc([N+](=O)[O-])o3)c2C(N)=O)C1	95*	5	49*	/	62*	54*
CN1/C(=C\C(=S)NC(=O)c2cccc(Br)c2)C(C)(C)c2ccccc21	-18	2	25*	24	30*	16*
O=C(CSc1nnc(COc2ccc(Cl)cc2)n1Cc1ccco1)Nc1ccc2c(c1)OCO2	/	/	25*	/	22	3
CCN1/C(=C2\OC(=S)N(C)C2=O)Sc2ccccc21	-46	-2	-3	7	/	/
CCOc1ccc(N2C(=O)S/C(=C\c3cccn3C)C2=O)cc1	-27	-4	-4	28	/	/
COC(=O)CSc1nc(-c2ccccc2)nc2ccc(F)cc12	-28	-4	49*	0	107*	-4
CCOC(=O)C(CNc1ccc(OCc2ccccc2)cc1)NC(=O)c1ccccc1 (stereo not drawn)	/	/	-2	/	/	/
Fc1ccc(-c2ccc3c(n2)CCCN3Cc2ccccc2C(F)(F)F)cc1	/	/	1	/	/	/
SMILES	PrP 5UTR inh	BJeLR viability	PrPC TRFRET	MazF activator	PrPC confirm	LD9 tox
CCOC(=O)c1sc2ncnc(NCc3ccco3)c2c1C	3	-10	24*	2	18	15*
COC(=O)C[C@@H]1CC[C@H]2[C@@H](COc3ccc(NC(=O)Nc4ccccc4C)cc3C(=O)N2C)O1	/	/	0	/	/	/
NC(=O)c1ncn([C@@H]2O[C@H](C(=O)Nc3ccc(Oc4ccccc4)nc3)[C@@H](O)[C@H]2O)n1	/	/	-5	/	/	/
Cc1cccc2c(=O)c(-c3ccc4c(c3)OCO4)c(NC(=O)c3ccco3)oc12	-25	-1	63*	1	67*	-7
O=C(Nc1ccc(Br)cc1)OCCCN1CCC2(CCCCC2)C1=O	/	/	8	/	/	/
COc1ccc2ccccc2c1C=Nn1c(-c2cc(-c3ccccc3)n[nH]2)n[nH]c1=S	/	/	-9	/	/	/
COC(=O)Cc1c(C)c2ccc(O)c(CNCc3ccc(OC)c(OC)c3)c2oc1=O	-14	1	25*	4	5	-3
COC(=O)[C@]12C[C@H](CC(=O)NCC34CC5CC(CC(C5)C3)C4)C(=O)N(CCC3=CCCCC3)C1=C[C@H](COCc1ccccc1)O[C@@H]2C	/	/	-6	/	/	/
CC(=O)c1cccc(NC(=O)C2=CN3CCS(=O)(=O)N=C3C=C2)c1	-8	/	46*	7	46*	5
COc1cc(NC(=O)c2ccc(Br)cc2)c(OC)cc1NC(=O)c1ccccc1	-13	4	3	-2	/	/
CCOC(=O)C(C)Sc1nc(-c2ccccc2)nc2ccccc12 (stereo not drawn)	-9	-5	84*	-5	109*	3
O=C(CCN1C(=O)/C(=C\c2cccs2)SC1=S)NC1=NCCS1	-16	3	0	10	/	/
Cc1nnc(SCC(=O)Nc2cc(C(N)=O)cc(C(N)=O)c2)n1-c1ccccc1	-11	-2	45*	16	29*	-6
COC(=O)c1[nH]c2c(c1C)C(=O)CC(c1ccc(OC)c(OC)c1)C2 (stereo not drawn)	6	-2	3	8	/	/
COC(=O)C1=C(C)N(Cc2cccc(C(F)(F)F)c2)C(=NCc2cc(OC)c(OC)c(OC)c2)NC1CCc1ccccc1 (stereo not drawn)	/	/	31*	/	26*	5
CC(=O)Nc1sc2c(c1-c1nc3ccccc3s1)CCCN(C(C)C)C2	/	/	38*	/	30*	33*
COc1ccccc1N(CC(=O)NC1CC2CCC1C2)S(=O)(=O)c1ccc(C)cc1 (stereo not drawn)	-6	-1	55*	3	10	-5
CN=C(Nc1ccc(C)c(C)c1)SC1CC(=O)N(c2ccc(OC)cc2)C1=O (stereo not drawn)	-9	-6	2	0	/	/
O=C(CSc1nnc(COc2ccccc2)n1-c1ccccc1)c1ccccc1	-1	-1	5	5	/	/
Cc1cccc(-c2nnc(SCC(=O)Nc3cccc4ccccc34)n2Cc2ccco2)c1	/	/	4	/	/	/
CCc1c(C)nc(N)nc1N1N=C1SCC(N)=O	-23	-12	26*	-1	25*	-3
NC(=O)CSc1nc2sc3c(c2c2ncnn12)CCCC3	-14	-14	47*	2	47*	-4
COc1cc(C(=O)Nc2ccc3c(c2)ncn3C)cc(OC)c1OC	-12	29	77*	-4	73*	0
O=C(OCCN1CCN(C2CN(Cc3cn(Cc4ccccc4Cl)nn3)S(=O)(=O)C2)CC1)c1cccs1 (stereo not drawn)	/	/	-1	/	/	/
O=C(O)CCCC(=O)OCCCc1cc2ccccc2c(=O)o1	/	/	-1	/	/	/
COc1ccccc1Cc1c(-c2ccc(OC)c(OC)c2)nc2c(C)cc(Br)cn12	/	/	3	/	/	/
Cc1ccc(-c2csc3ncnc(SCC(=O)O)c23)cc1	-19	-8	10	-4	/	/
O=C(Nc1nc(-c2ccccn2)cs1)c1ccc(F)c(S(=O)(=O)N2CCOCC2)c1	42	/	27*	-3	33*	18*
CN(c1ccc(Cl)cc1)c1cc(=O)n(C)c2ccccc12	1	6	25*	-3	20	1

Screening results: PubChem, several laboratories
